# Results: PubChem BioAssay (Tox21)
# Inconclusive results are not listed. Active and inactive are the calls of the source. Calls come from the whole dose curve; as a rule, active = well fitted inhibition curve with a large enough effect in the signal ratio in the repeat runs (not every such curve was filed as active); inconclusive = weak or mixed curves, or effect the other way; inactive = no such curve, though single readings can be large or run the other way; the % refers to the signal ratio.
# Biological target: Bile acid receptor (Homo sapiens) (UniProt Q96RI1)
# Assay: qHTS assay to identify small molecule antagonists of the farnesoid-X-receptor (FXR) signaling pathway (AID 743217)
# Conditions: HEK293T FXR-UAS-bla, beta-lactamase ratio, CDCA-stimulated, 16 h; series mostly up to 62.6 µM
# Description: U.S. Tox21 Program National Center for Advancing Translational Sciences [NCATS] NIH Chemical Genomics Center [NCGC] U.S. Environmental Protection Agency [EPA] National Institutes of Environmental Health Sciences [NIEHS] National Toxicology Program [NTP] U.S. Food and Drug Administration [FDA] Tox21 Assay Overview: The farnesoid-X-receptor (FXR), a nuclear hormone receptor, is highly expressed in liver, intestine, kidney and adrenal cortex. Natural ligands of FXR are the bile acids (Cholic acid, Chenodeoxy cholic acid etc). FXR is an important regulator of diverse metabolic pathways, including the bile acid homeostasis, lipid and glucose metabolisms. FXR regulates the expression of target genes by binding either as a monomer or as a heterodimer with the retinoid X receptor (RXR). Numerous studies have reported that FXR exerts protective function during cholestasis, diabetes, liver regeneration, and cancer. To identify compounds that inhibit FXR signaling, GeneBLAzer FXR-UAS-bla HEK 293T cell line (Invitrogen, Carlsbad, CA) containing a beta-lactamase reporter gene under the control of a UAS response element was used to screen the Tox21 10K compound library.
# Tox21 Assay Protocol Summary: FXR-bla cells were dispensed at 5000 cells/5uL/well in 1536-well black wall/clear bottom plates using a Multidrop Combi (Thermo Fisher Scientific, Waltham, MA) dispenser. After the assay plates were incubated at 37C and 5% CO2 for 5 h, 23 nL of compounds dissolved in DMSO, positive controls or DMSO only was transferred to the assay plate by a Pintool station (Kalypsys, San Diego, CA), followed by addition of 1 uL Chenodeoxycholic acid (50 uM, final concentration in the wells). The assay plates were incubated at 37C for 16 h. After 1 uL of LiveBLAzerTM B/G FRET substrate was added using a Bioraptr Flying Reagent Dispenser (FRD) workstation (Beckman Coulter, Indianapolis, IN), the plates were incubated at room temperature for 2 h, and fluorescence intensity was measured by an Envision plate reader (PerkinElmer, Shelton, CT).
# Bile acid receptor (Homo sapiens), sequence (Q96RI1 whole entry, looked up): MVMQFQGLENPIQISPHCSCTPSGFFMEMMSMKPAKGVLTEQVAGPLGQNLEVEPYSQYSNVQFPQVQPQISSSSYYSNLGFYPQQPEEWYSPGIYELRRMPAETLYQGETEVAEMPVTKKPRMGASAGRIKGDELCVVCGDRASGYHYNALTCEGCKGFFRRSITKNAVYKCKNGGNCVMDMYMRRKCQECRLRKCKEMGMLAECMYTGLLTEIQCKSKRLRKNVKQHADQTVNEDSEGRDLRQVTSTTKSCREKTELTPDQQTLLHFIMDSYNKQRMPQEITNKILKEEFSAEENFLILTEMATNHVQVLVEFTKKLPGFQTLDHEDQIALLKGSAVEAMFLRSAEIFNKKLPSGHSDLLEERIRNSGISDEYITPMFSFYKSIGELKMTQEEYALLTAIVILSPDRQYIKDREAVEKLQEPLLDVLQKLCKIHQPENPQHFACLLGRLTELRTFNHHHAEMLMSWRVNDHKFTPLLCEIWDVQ
row,Structure (SMILES),outcome
1,CN1C(=O)CC(c2ccccc2)C1=O (stereo not given),inactive
2,CC(=O)N[C@@H](CC(C)C)C(=O)O,inactive
3,CCC(=O)Nc1ccc(O)cc1,inactive
4,CCCCCCCCOC(=O)CCCCCCCCC(=O)OCCCCCCCC,inactive
5,O=C(C(Cl)Cl)N1CCOC12CCCCC2,inactive
6,CN(CCCN1c2ccccc2CCc2ccccc21)CC(=O)c1ccc(Cl)cc1,inactive
7,C=CC(C)(O)CC/C=C(\C)CCC=C(C)C (stereo not given),inactive
8,NC(=O)NS(=O)(=O)c1ccc(Cl)cc1,inactive
9,CCCc1c2oc(C(=O)O)cc(=O)c2cc2c(=O)cc(C(=O)O)n(CC)c12,inactive
10,CC(=O)N(CC(O)CN(C(C)=O)c1c(I)c(C(=O)NCC(O)CO)c(I)c(C(=O)NCC(O)CO)c1I)c1c(I)c(C(=O)NCC(O)CO)c(I)c(C(=O)NCC(O)CO)c1I (stereo not given),inactive
11,Oc1ccccc1F,inactive
12,CNCCC(Oc1ccccc1OC)c1ccccc1 (stereo not given),inactive
13,CCOC(=O)C1CC(=O)C(=C(O)C2CC2)C(=O)C1 (stereo not given),inactive
14,C[C@@H]1CN(c2c(F)c(N)c3c(=O)c(C(=O)O)cn(C4CC4)c3c2F)C[C@H](C)N1,inactive
15,CC(C)C(=O)OCC(C)(C)C(O)C(C)C (stereo not given),inactive
16,CCCC(CCC)(C(=O)OCC)C(=O)OCC,inactive
17,CCNCCO,inactive
18,CCN(CCCc1ccccc1)CCCc1ccccc1,inactive
19,CC1=C(O)C(=O)OC1C (stereo not given),inactive
20,C=CCc1cc(OC)c(O)c(C(=O)NCCO)c1,inactive

row,Structure (SMILES),outcome
1,O=C(Cl)c1cccc([N+](=O)[O-])c1,inactive
2,FC(F)(F)C(Cl)(Cl)Cl,inactive
3,OC[C@H]1O[C@@H](O[C@H]2[C@H](O)[C@@H](O)[C@H](O)O[C@@H]2CO)[C@H](O)[C@@H](O)[C@H]1O,inactive
4,O=C1C=CC(=O)O1,inactive
5,FC(F)(F)C(F)(F)C(F)(F)C(F)(F)C(F)(F)C(F)(F)C(F)(F)C(F)(F)Br,inactive
6,N#CSCC(=O)O,inactive
7,O=C1CCN(c2ccccc2)N1,inactive
8,CC(C)O,inactive
9,COC(=O)c1ccc(OC)cc1,inactive
10,CCC(=O)c1ccc2c(c1)N(CCCN(C)C)c1ccccc1S2,inactive
11,CCC1(C)NC(=O)NC1=O (stereo not given),inactive
12,COC(=O)/C=C(/C)N,inactive
13,Cc1ccc(C)c(N)c1,inactive
14,CC1CN(c2ccccc2)NC1=O (stereo not given),inactive
15,NNS(=O)(=O)c1ccc(Oc2ccc(S(=O)(=O)NN)cc2)cc1,inactive
16,C1CCOC1,inactive
17,O=c1oc2c(O)c(O)cc3c(=O)oc4c(O)c(O)cc1c4c23,inactive
18,CCOc1ccc(NC(N)=O)cc1,inactive
19,CCN(CC)C(=O)N(CC)CC,inactive
20,C=CCCC=C,inactive
